In PubChem BioAssay AID652104 (National Center for Advancing Translational Sciences (NCATS), 2013):
Hit rate of the full screen: of about 410,000 compounds, about 7,200 (1.8%) were called active. A call without a number means that no potency is given here. About 7% were inconclusive and are not listed. This is one part of a sample in which actives are shown more often than they occur. Unmarked numbers belong to inactive results. Calls come from the whole dose curve; as a rule, active = well fitted activation curve with a large enough effect; inconclusive = small, poorly fitted or top-dose-only effect, or another doubt; inactive = no such curve, though single readings can be large or run the other way.

assay: qHTS of TDP-43 Inhibitors; details: TDP-43 expressing yeast growth rescue, BacTiter-Glo, 24 h; series mostly up to 46.1 µM; note: nearly all actives have a fitted effect of over 50% in size
In short: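 Luminescence from BacTiter-Glo reports growth of TDP-43-expressing yeast after 24 hr at 30 deg C with compound. Cells were raffinose-pregrown to mid-log, then seeded in galactose medium at OD600=0.02.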
Potency is the fitted concentration of half-maximal effect.

| Compound | Potency | growth rescue (activation) |
| --- | --- | --- |
| O=C(CCCn1c(=O)c2cccn2c2cccnc21)NCc1ccc(F)cc1 | inactive |  |
| CCOC(=O)c1cc2occc2n1CC(=O)NC1CCC(C)CC1 (stereo not given) | inactive |  |
| COc1ccc(S(=O)(=O)Nc2ccc(O)c(Sc3nc4ccccc4s3)c2)cc1 | 31.6 µM (active) |  |
| Cc1ccc(-c2nnc(SCC(=O)N/N=C/c3cccs3)n2-c2ccc(C)cc2)cc1 | 22.4 µM (active) |  |
| CC(C)c1ccc(OCC(=O)N(Cc2ccc(N(C)C)cc2)C2CCS(=O)(=O)C2)cc1 (stereo not given) | inactive |  |
| CC(Nc1ccc(-c2nc(-c3ccco3)no2)cc1[N+](=O)[O-])c1ccccc1 (stereo not given) | inactive |  |
| COc1ccccc1-c1cc(C(F)(F)F)nc(S(=O)(=O)CCCC(=O)Nc2cc(C)ccc2O)n1 | inactive |  |
| COc1ccccc1N1CCN(CCCCOc2ccc(F)cc2)CC1 | inactive |  |
| Cc1cc2c(cc3c(SCc4cccc(Cl)c4)nnc(C)n32)o1 | 20 µM (active) |  |
| CCCn1c2ccccc2c2cnn(CC(=O)N3CCCC(C(=O)OCC)C3)c(=O)c21 (stereo not given) | inactive |  |
| COc1ccccc1NC(=O)CCC(=O)N1CC(C)Oc2ccc(C)cc21 (stereo not given) | inactive |  |
| CCCCCC(O)c1cccc(OCc2ccc3ccccc3n2)c1 (stereo not given) | 12.6 µM (active) |  |
| COc1ccc(CCNC(=O)c2cc(=O)c3c(C)cc(C)cc3o2)cc1OC | inactive |  |
| CC1=C(C(=O)N2CCN(c3cccc(C(F)(F)F)c3)CC2)C2(CCCCC2)OC1=O | inactive |  |
| COc1ccc(-c2csc(-c3c(N)c(C(=O)c4ccc(OC)c(OC)c4)n4ccccc34)n2)cc1 | inactive |  |
| O=C(CSCc1ccc([N+](=O)[O-])cc1)Nc1cccc(C(=O)Nc2ccccc2C(=O)O)c1 | inactive |  |
| COc1ccc(OC)c(C(=O)c2ccc(C(=O)N3CCN(Cc4csc(C)n4)CC3)cc2)c1 | inactive |  |
| O=C(NC1CC(=O)N(c2ccc(Cl)cc2)C1)C1CCCC1 (stereo not given) | inactive |  |
| Cc1cc2c(cc3c(SCc4nc(-c5ccccc5)oc4C)nnc(C)n32)o1 | 17.8 µM (active) |  |
| COc1ccc(NC(=O)CSc2ncnc3[nH]ncc23)cc1 | inactive |  |
| COc1ccc(CCNc2nc(-c3ccc(Cl)cc3)cc(C(F)(F)F)n2)cc1OC | inactive |  |
| CC1(c2nnc(-c3ccncc3)o2)CC(c2cccnc2)=NO1 (stereo not given) | inactive |  |
| Cc1ccc(-n2ncc3c(Nc4cccc(C(=O)O)c4)ncnc32)cc1 | inactive |  |
| Cc1ccccc1CSCCNC(=O)C1CCN(S(=O)(=O)Cc2ccccc2)CC1 | inactive |  |
| CCn1nnnc1SCC(=O)c1ccc(C)cc1C | inactive |  |

| Compound | Potency | growth rescue (activation) |
| --- | --- | --- |
| COc1ccc(N2CCN(C3=NS(=O)(=O)C(c4cccc(Br)c4)=C3C)CC2)cc1 | inactive |  |
| O=C(Nc1nc2ccc(F)cc2s1)c1nc(SCc2ccccc2F)ncc1Cl | inactive |  |
| CCOC(=O)c1ccccc1NC(=O)c1sc2nc(-c3ccc(F)cc3)cn2c1C | inactive |  |
| COC(=O)c1ccccc1NC(=O)CSc1n[nH]c(-c2ccncc2)n1 | inactive |  |
| COc1ccccc1C(=O)Nc1cccc(C(=O)N2CCOCC2)c1 | inactive |  |
| CCOc1ccccc1C(=O)NCC(c1ccc(N(C)C)cc1)N1CCCC1 (stereo not given) | inactive |  |
| Cc1ccc(CNC(=O)CCc2c(C)nc3c(c(C)nn3-c3ccccc3)c2C)cc1 | inactive |  |
| O=S(=O)(Cc1ccc(Cl)cc1Cl)c1ccc(Cl)cc1 | inactive |  |
| Clc1cccc(-c2nc(NCC3CCCO3)c3ccccc3n2)c1 (stereo not given) | 12.6 µM (active) |  |
| Cc1ccc(Cl)cc1NC(=O)NC1COc2ccccc2C1 (stereo not given) | inactive |  |
| CCOC(=O)CNc1nc(Cl)nc(Nc2ccccc2)n1 | inactive |  |
| COc1ccc(C2CC(c3cccs3)=Nc3ccccc3S2)cc1OC (stereo not given) | inactive |  |
| O=C(Nc1cccc2cccnc12)c1cccc2c(Br)cccc12 | inactive |  |
| CCCn1c(C(C)Nc2nc(-c3ccc(C)cc3)cs2)nc2cc(Cl)c(N3CCCCC3)cc21 (stereo not given) | inactive |  |
| Cc1cc2ccccc2n1CCNC(=O)COc1ccc2ccccc2c1 | 35.5 µM (active) |  |
| O=C(C(=O)N1CCC(c2ccccc2)CC1)c1ccccc1 | 12.6 µM (active) |  |
| O=C(CSc1oc(-c2ccc(F)cc2)nc1S(=O)(=O)c1ccc(Br)cc1)NC1CCCCC1 | inactive |  |
| COc1ccc(OC)c(-c2csc(-c3c(N)c(C(=O)c4ccccc4)n4ccccc34)n2)c1 | inactive |  |
| CCCCNC(=O)c1ccc(-n2c(=S)[nH]c3ccccc3c2=O)cc1 | inactive |  |
| CCOc1cc(/C=C2\SC(N3CCCC(C)C3)=NC2=O)ccc1O (stereo not given) | inactive |  |
| Cc1cc(C)cc(NC(c2nnc(-c3cccc(F)c3)o2)c2ccc(F)cc2Cl)c1 (stereo not given) | inactive |  |
| O=C1CC(c2ccc(F)cc2F)c2cc3c(cc2N1)OCO3 (stereo not given) | inactive |  |
| CCOC(=O)c1ccc(NC(=O)c2csc3c2CCCCC3)cc1 | 20 µM (active) |  |
| Cc1ccc(C)c(N2CCN(C(=O)C3CCC(CNS(=O)(=O)c4cccs4)CC3)CC2)c1 (stereo not given) | inactive |  |
| CC(C)(C)NC(=O)Cn1cnc2cc([N+](=O)[O-])ccc2c1=O | inactive |  |

| Compound | Potency | growth rescue (activation) |
| --- | --- | --- |
| Cc1cc2c(cc1C)C(c1cccc(OC(C)C)c1)CC(=O)N2 (stereo not given) | inactive |  |
| Cc1ccccc1OCC(=O)NCC(=O)OCC(=O)c1ccc2ccccc2c1 | inactive |  |
| Cc1nn2c(=O)cc(COC(=O)c3ccccc3NC(=O)COc3ccccc3C)nc2s1 | inactive |  |
| CCC(Sc1nnc(-c2ccc(OC)cc2)c(-c2ccc(OC)cc2)n1)C(=O)NC1CCCCC1 (stereo not given) | inactive |  |
| COc1ccc(CCNC(=O)c2ccc(-n3c(C)cc4c3CCCC4)cc2)cc1OC | inactive |  |
| CCc1nc(Nc2ccc3nccnc3c2)c2oc3ccccc3c2n1 | inactive |  |
| Cc1ccccc1OCc1nc2c3cnn(-c4ccccc4F)c3ncn2n1 | inactive |  |
| O=C(Cc1ccc(Cl)cc1)NCC(c1cccs1)S(=O)(=O)c1ccc(Cl)cc1 (stereo not given) |  | 0.548% [at 9.22 µM] |
| O=C(Cn1ncc2c3ccccc3n(Cc3ccccc3)c2c1=O)NC1CCCCCC1 | inactive |  |
| COc1ccc(NC(=O)c2cc([N+](=O)[O-])ccc2NC(=O)CNC2CCCCC2C)c(OC)c1 (stereo not given) | inactive |  |
| CCC1CCCCN1C(=O)Cn1c(=O)n(CCCCCC(=O)NCc2ccccc2)c(=O)c2sccc21 (stereo not given) | inactive |  |
| Cc1nn(-c2ccccc2)c(Cl)c1C(=O)Nc1ccccc1 | 11.2 µM (active) |  |
| COc1ccc(Cl)cc1NC(=O)c1cccc(N2C(=O)C3CC=CCC3C2=O)c1 (stereo not given) | 11.2 µM (active) |  |
| O=C(Oc1ccccc1)Oc1ccc2c(c1)oc(=O)c1ccccc12 | inactive |  |
| CC(C)C12CN3CC(C(C)C)(CN(C1)C3c1ccc(OCc3ccccc3)cc1)C2=O (stereo not given) | inactive |  |
| O=C(NCc1cccnc1)C(=O)NCC(c1cccnc1)N1CCN(c2ccccc2)CC1 (stereo not given) | inactive |  |
| O=C(CNC(=O)OCc1ccccc1)Oc1cc2oc(=O)cc(-c3ccccc3)c2cc1Cl | 7.08 µM (active) |  |
| CSc1oc(-c2cccs2)nc1S(=O)(=O)c1ccc(Br)cc1 | inactive |  |
| C/C(=N\NC(=O)Cc1ccccc1[N+](=O)[O-])c1cccnc1 | inactive |  |
| Cc1ccccc1NC(=O)CSC(=O)c1ccccc1 | 14.1 µM (active) |  |
| Cc1cccc(C)c1NC(=O)N1CC(C)OC(C)C1 (stereo not given) | inactive |  |
| COc1cccc(-c2nnc(NC(=O)c3ccc(S(=O)(=O)N(CC(C)C)CC(C)C)cc3)o2)c1 | inactive |  |
| CC(C)Cn1cnc2c(SCc3ccc(Cl)cc3)nc(N)nc21 | inactive |  |
| Cc1nc(NC(=O)c2ccc3c(c2)OCCO3)ccc1Br | 12.6 µM (active) |  |
| COCCNc1nc(-c2ccccc2)nc2c1oc1ccccc12 | 12.6 µM (active) |  |

| Compound | Potency | growth rescue (activation) |
| --- | --- | --- |
| Cc1nc2nc(NCc3cccc(Br)c3)[nH]n2c(=O)c1Cc1ccccc1 | inactive |  |
| COc1ccccc1N1CCN(c2ccc([N+](=O)[O-])nc2)CC1 | inactive |  |
| O=C(CSc1ccc(C(F)(F)F)cc1[N+](=O)[O-])NCCOc1ccccc1 | inactive |  |
| CCOC(=O)c1ccc[n+](CC(=O)Nc2ccccc2OC(F)F)c1 |  | 1.27% [at 0.397 µM] |
| CN(O)C(=S)c1ccccc1 | 3.55 µM (active) |  |
| CCCC[C@H]1COCCS(=O)(=O)N1Cc1cccc(Cl)c1 | 12.6 µM (active) |  |
| CCCCNc1c(-c2ccc(OC)c(Sc3ccc(OC)cc3)c2)nc2ccc(Cl)cn12 | 17.8 µM (active) |  |
| CCOC(=O)c1ccc(NC(=O)c2ncn(-c3ccccc3)n2)cc1 | inactive |  |
| COc1ccc(-c2nc3cc(C)ccn3c2NC2CCCCC2)cc1SC1CCCCC1 | inactive |  |
| CCN1CCN(c2ncc3c(n2)CC(c2ccccc2O)CC3=O)CC1 (stereo not given) | inactive |  |
| O=C(Nc1ccc(S(=O)(=O)Nc2ncccn2)cc1)C12CC3CC(CC(C3)C1)C2 | inactive |  |
| Cc1ccc(C2C=C(c3ccc(Cl)cc3)Nc3nc(NC(=O)CCC(=O)O)nn32)cc1 (stereo not given) | inactive |  |
| COc1ccc(CN2CN(C(C)C)CSC2=S)cc1 | inactive |  |
| CCC1=Nc2cc(C(=O)NCCCOC(C)C)ccc2Sc2ccc(C)cc21 | inactive |  |
| Cc1ccc(S(=O)(=O)N2CCCc3cc(NS(=O)(=O)c4cc(C)ccc4C)ccc32)cc1 |  | 0% [at 9.22 µM] |
| CC1=C(C(=O)Nc2ccccc2Cl)C(c2cccs2)n2ncnc2N1 (stereo not given) | inactive |  |
| Nc1cccc(-c2cncc(N3CCN(Cc4ccccn4)CC3)n2)c1 | inactive |  |
| COc1ccc(CNC(=O)c2ccc(-c3cccnc3)c3ccoc23)cc1OC | inactive |  |
| COc1ccccc1N1CCN(C2C(=O)c3ccccc3N2C(C)=O)CC1 (stereo not given) | inactive |  |
| Cc1ccc(C(=O)Nc2ccc(C(=O)O)cc2)cc1S(=O)(=O)Nc1ccccc1 | inactive |  |
| CCOC(=O)CSc1ncc(-c2cccc(Cl)c2)cn1 | inactive |  |
| COc1cc(OC)c(OC)cc1/C=C/c1nc2ccccc2c(=O)n1-c1ccc(Br)c(C)c1 | 22.4 µM (active) |  |
| Cc1c(C(N)=O)sc2ncn(CCOc3ccccc3)c(=O)c12 | inactive |  |
| Cc1ccc(CCNC(=O)c2ccc(CS(=O)(=O)Cc3cccc(C)c3)o2)cc1 | inactive |  |
| COc1ccc(Cn2ccnc2SCC(=O)Nc2ccc3c(c2)OCO3)cc1 | inactive |  |
